# Literature values, collected in PubChem BioAssay AID977611.
# Screen size: about 3,900 compounds; about 3,900 (100%) were called active. Cut-off not given; nearly all actives show Kd up to about 4200 µM. So high a share suggests a set chosen from earlier hits. The list shows a part of the results. Numbered stars: 1 amine (or outer) side, 2 acyl side, 3 side chain; on linkers, the order of the positions; unused ones are H or OH. Where a SMILES comes first, the peptide text is derived from it. Non-standard residues stand in square brackets, D forms with d. Square brackets hold non-standard residues; d marks the D form. Residues, ends and D or L forms follow the SMILES beside them. Peptide text beside a SMILES is read from it. [ ]: non-standard residue; d: D form. X1 = CNC(NC)NCCC[C@H](N[*:1])C(=O)[*:2]; Lys(Me3) = C[N+](C)(C)CCCC[C@H](N)C(=O)O; Orn(CH(NH2)2) = NC(N)NCCC[C@H](N)C(=O)O; Abu = CC[C@H](N)C(=O)O
# Test: PubChem AID 977611
# Conditions: PDB protein-ligand complexes, literature Kd
molecule,measurement,setting,value
c1ccc([C@@H]2Nc3ccccc3-c3nc4ccccc4n32)nc1,Kd,"protein: Retinal rod rhodopsin-sensitive cGMP 3',5'-cyclic phosphodiesterase subunit delta, PDB entry 4jv8",1.42 µM (active)
Cc1cc2nc3c(=O)[nH]c(=O)nc-3n(C[C@H](O)[C@H](O)[C@H](O)CO)c2cc1C,Kd,"protein: putative protease fromBacteroides thetaiotaomicron (ppBat), PDB entry 4d1y",0.074 µM (active)
O=C1N[C@@H](c2cccnc2)c2c(-c3ccccc3)n[nH]c21,Kd,"protein: Gag protein, PDB entry 4j93",20 µM (active)
O=C(O)c1ccc2c(c1)OCO2,Kd,"protein: Pantothenate synthetase (T2A, E77G mutation), PDB entry 4ddk",5100 µM (active)
O=C(O)CCc1ccc2c(c1)OCO2,Kd,"protein: INTEGRASE, PDB entry 4ahr",6500 µM (active)
same,Kd,"protein: Pantothenate synthetase (T2A, E77G mutation), PDB entry 4ef6",1200 µM (active)
O=C1NC(=[N+]2CCCC2)Cc2ccccc21,Kd,"protein: Caspase-6, PDB entry 4n7m",3.4 µM (active)
O=C(Nc1ccc(OC(F)(F)F)cc1)N(Cc1cccc(-c2nccs2)c1)C1CC1,Kd,"protein: High affinity nerve growth factor receptor TrkA, PDB entry 4pmp",0.4 µM (active)
CCc1c(C(=O)Nc2cc(S(=O)(=O)N(CC)CC)ccc2O)[nH]c(C)c1C(C)=O,Kd,"protein: Bromodomain-containing protein 4, BRD4(1), PDB entry 4lyw",237 µM (active)
CCc1c(C(=O)NC)[nH]c(C)c1C(C)=O,Kd,"protein: Bromodomain-containing protein 4, BRD4(1), PDB entry 4lzs",16 µM (active)
CC(C)C[C@H](NC(=O)[C@@H](NC(=O)[C@H](C)NC(=O)[C@H](Cc1ccc(O)cc1)NC(=O)[C@H](C)NC(=O)[C@@H]1CCCN1C(=O)[C@@H]1CCCN1C(=O)[C@@H]1CCCN1C(=O)[C@H](C)NC(=O)[C@@H](N)[C@@H](C)O)[C@@H](C)O)C(=O)NCC(=O)O (H-TAPPPAYATLG-OH),Kd,"protein: E3 ubiquitin-protein ligase NEDD4, PDB entry 2m3o",5 µM (active)
CC[C@H](C)[C@H](NC(=O)[C@H](C)NC(=O)[C@@H]1CCCN1C(=O)[C@@H](NC(=O)[C@@H](N)CC(=O)O)[C@@H](C)CC)C(=O)N[C@@H](Cc1ccc(O)cc1)C(=O)N[C@@H](CCCNC(N)N)C(=O)N[C@@H](Cc1ccc(O)cc1)C(=O)NCC(=O)N[C@@H](CC(C)C)C(=O)N[C@@H](CCC(=O)O)C(=O)NCC(=O)N[C@@H](CC(C)C)C(=O)N[C@@H](CC(C)C)C(=O)O (H-DIPAIY[Orn(CH(NH2)2)]YGLEGLL-OH),Kd,"protein: CELL DIVISION PROTEIN FTSA, PUTATIVE, PDB entry 4a2a",45 µM (active)
CC(C)C[C@H](NC(=O)[C@H](CCC(N)=O)NC(=O)CNC(=O)[C@H](CCC(N)=O)NC(=O)[C@@H]1CCCN1C(=O)[C@H](CC(C)C)NC(=O)[C@@H]1CCCN1C(=O)[C@H](CCC(=O)O)NC(=O)[C@@H]1CCCN1C(=O)[C@@H](N)CC(C)C)C(=O)N[C@H](C(=O)N[C@@H](C)C(=O)N[C@@H](Cc1ccc(O)cc1)C(=O)O)[C@@H](C)O,Kd,"protein: HLA class I histocompatibility antigen(HLA-B*3501), PDB entry 1zhk",35.2 µM (active)
same,Kd,"protein: HLA class I histocompatibility antigen(HLA-B*3508), PDB entry 1zhl",9.9 µM (active)
CC[C@H](C)[C@H](NC(=O)[C@H](CCC(=O)O)NC(=O)[C@@H](NC(=O)[C@H](CC(=O)O)NC(=O)CNC(=O)[C@H](Cc1ccc(O[P+](O)(O)O)cc1)NC(=O)[C@H](CC(=O)O)NC(=O)[C@H](CCC(=O)O)NC(=O)[C@@H]1CCCN1C(=O)[C@H](Cc1ccc(O)cc1)NC(=O)[C@@H]1CCCN1C(=O)[C@H](CC(N)=O)NC(=O)[C@@H](N)Cc1ccc(O)cc1)[C@@H](C)CC)C(=O)NCC(=O)O (H-YNPYPED[X1]GDIEIG-OH),Kd,"protein: insulin receptor subunit beta, PDB entry 3bu6",1.3 µM (active)
H-QAQGPPYPTYPGY-OH,Kd,"protein: ESCRT and ALIX binding region (EABR), PDB entry 3e1r",1.5 µM (active)
CC[C@H](NC(=O)[C@@H](NC(=O)[C@H](CC(C)C)NC(=O)[C@H](CC(=O)O)NC(=O)[C@H](CCC(N)=O)NC(=O)[C@H](CCC(=O)O)NC(=O)[C@@H](NC(=O)[C@@H]1CCCN1C(=O)[C@@H]1CCCN1C(=O)[C@@H](N)CC(C)C)[C@@H](C)O)[C@@H](C)O)C(=O)N[C@@H](CC(C)C)C(=O)N[C@@H](CC(C)C)C(=O)N[C@@H](C)C(=O)N[C@@H](CCC(=O)O)C(=O)O (H-LPPTEQDLT[Abu]LLAE-OH),Kd,"protein: nuclear coactivator 1 (NCoA-1) PAS-B domain, PDB entry 1oj5",0.8 µM (active)
H-DDDEDGYNPYTL-OH,Kd,"protein: CTD interacting domain of Protein NRD1, PDB entry 2mow",1.09 µM (active)
C[C@H](N)C(=O)N[C@@H](CCCN=C(N)N)C(=O)N[C@H](C(=O)N[C@@H](CCCC[N+](C)(C)C)C(=O)N[C@@H](CCC(N)=O)C(=O)N[C@H](C(=O)N[C@@H](C)C(=O)N[C@@H](CCCNC(N)=[N+](C)C)C(=O)N[C@@H](CCCCN)C(=O)O)[C@@H](C)O)[C@@H](C)O,Kd,"protein: human Spindlin1, PDB entry 4mzf",0.045 µM (active)
C[C@H](N)C(=O)N[C@@H](CCCN=C(N)N)C(=O)N[C@H](C(=O)N[C@@H](CCCC[N+](C)(C)C)C(=O)N[C@@H](CCC(N)=O)C(=O)N[C@H](C(=O)N[C@@H](C)C(=O)O)[C@@H](C)O)[C@@H](C)O (H-ART[Lys(Me3)]QTA-OH),Kd,"protein: human Spindlin1, PDB entry 4mzh",0.066 µM (active)
CNC(NC)NCCC[C@H](NC(=O)[C@H](C)N)C(=O)N[C@H](C(=O)N[C@@H](CCCC[N+](C)(C)C)C(=O)N[C@@H](CCC(N)=O)C(=O)N[C@H](C(=O)N[C@@H](C)C(=O)N[C@@H](C)C(=O)N[C@@H](C)C(N)=O)[C@@H](C)O)[C@@H](C)O (H-A[X1]T[Lys(Me3)]QTAAA-NH2),Kd,"protein: RAG2-PHD, PDB entry 2v87",25.1 µM (active)
C[C@H](N)C(=O)N[C@@H](CCCNC(N)N)C(=O)N[C@@H](CCCC[N+](C)(C)C)C(=O)N[C@@H](CO)C(=O)N[C@@H](C)C(=O)NCC(=O)N[C@@H](C)C(=O)N[C@@H](C)C=O (H-A[Orn(CH(NH2)2)][Lys(Me3)]SAGAA-aldehyde),Kd,"protein: Polycomb protein EED residues 77-441, PDB entry 3iiy",16 µM (active)
C[C@H](N)C(=O)N[C@@H](CCCNC(N)N)C(=O)N[C@@H](CCCC[N+](C)(C)C)C(=O)N[C@@H](CO)C(=O)N[C@@H](C)C(=O)O (H-A[Orn(CH(NH2)2)][Lys(Me3)]SA-OH),Kd,"protein: Polycomb protein EED residues 77-441, PDB entry 3iiw",36.4 µM (active)
C[C@H](N)C(=O)N[C@@H](CCCNC(N)N)C(=O)N[C@H](C(=O)N[C@@H](CCCC[N+](C)(C)C)C(=O)N[C@@H](CCC(N)=O)C(=O)N[C@H](C(=O)O)[C@@H](C)O)[C@@H](C)O (H-A[Orn(CH(NH2)2)]T[Lys(Me3)]QT-OH),Kd,"protein: bromodomain PHD finger transcription factor, PDB entry 2f6j",2.7 µM (active)
C[C@H](N)C(=O)N[C@@H](CCCNC(N)N)C(=O)N[C@H](C(=O)N[C@@H](CCCC[N+](C)(C)C)C(=O)N[C@@H](CCC(N)=O)C(=O)N[C@H](C(=O)N[C@@H](C)C(=O)O)[C@@H](C)O)[C@@H](C)O (H-A[Orn(CH(NH2)2)]T[Lys(Me3)]QTA-OH),Kd,"protein: Histone-lysine N-methyltransferase MLL5, PDB entry 4l58",21 µM (active)
same,Kd,"protein: Inhibitor of growth protein 5, PDB entry 3c6w",2.4 µM (active)
same,Kd,"protein: Jumonji domain-containing protein 2A, PDB entry 2gfa",10.4 µM (active)
CN(C)S(=O)(=O)c1ccsc1,Kd,"protein: Pantothenate synthetase (T2A, E77G mutation), PDB entry 4efk",3200 µM (active)
same,Kd,"protein: Pantothenate synthetase (T2A, E77G mutation), PDB entry 4g5y",1700 µM (active)
CC1(C)NC(N)NC(N)N1c1ccc(Cl)cc1 (stereo not given),Kd,"protein: Dihydrofolate reductase, PDB entry 4kne",1.26 µM (active)
